# About 79,000 compounds went through this panel and 15% of them were active in at least one assay; those are over-represented in the sample as a whole. Values without a mark were called inactive. Activity calls are given as the source filed them. No stated cut-off is given here; in the data, active means growth inhibition above about 70%; inactive means the rest.
# Assay: NCI Yeast Anticancer Drug Screen. Data for the mlh1 strain (AID 171);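 further: 0% = growth of vehicle-treated control cultures of the same strain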
# Details: S. cerevisiae mlh1 strain growth inhibition, hits give high values
# Procedure: Growth inhibition of yeast strains with defined genetic alterations is measured as a screen for potential anti-cancer activity. Selected strains with alterations in DNA damage repair or cell cycle control were exposed to compounds and growth inhibition was measured relative to vehicle treated controls. The strain used in this assay is mlh1
Compound,growth inhibition (at 1.2 µM),growth inhibition (at 3.7 µM),growth inhibition (at 11.0 µM),growth inhibition (at 33.0 µM),growth inhibition (at 100.0 µM)
Nc1ncncc1C(C1=C(O)COC1=O)C1=C(O)COC1=O,4%,1%,3%,3%,0%
O=C1CSc2cc([N+](=O)[O-])ccc2N1,18%,5%,6%,0%,-22%
CC(=O)Oc1ccc2c(c1)Cc1cc(N=C3C=CC(=O)O3)ccc1-2,18%,51%,98% (active),99% (active),97% (active)
CCN(CC)CCN1C(=O)c2cccc3cc(OC)cc(c23)C1=O,-24%,-5%,-7%,-15%,9%
CC/C(=C(\c1ccccc1)c1ccc(OCCN(C)C)cc1)c1ccccc1,-3%,0%,82% (active),97% (active),97% (active)
CC(=O)OC1CCC2(C)C(=CCC3C4CCC5(OC6CC(C)CN(C(C)=O)C6C5C)C(C)=C4C(=O)C32)C1 (stereo not given),-17%,-21%,51%,96% (active),90% (active)
CCCCN(CCCC)CCSc1ccc(Cl)cc1,-14%,-11%,-9%,17%,91% (active)
O=C(Nc1ccc(Cl)cc1)OCC#CCCl,83% (active),94% (active),97% (active),98% (active),98% (active)

# — PubChem BioAssay (NCI)
